Unmarked numbers belong to inactive results. Inconclusive results are not listed. For some of these results: Entries with a potency or affinity are not part of this list. Active and inactive are the calls of the source.
Key:
[1] = Ebola virus entry assay, green fluorescence channel
[2] = Ebola virus entry assay, blue channel fluorescence
[3] = Ebola virus entry assay, green fluorescence channel; remark: listed apart in the source
[4] = Ebola virus entry assay, ratio channel readout
[5] = Ebola virus entry assay, blue channel fluorescence; remark: listed apart in the source
[6] = Ebola virus entry assay, ratio channel
[7] = Ebola virus entry assay, reporter ratio channel; AC50: Channel type: primary unless noted; outcome: Channel type: primary unless noted
[8] = Ebola virus entry cell assay, ratio channel
[9] = Ebola virus entry reporter assay, green channel fluorescence
[10] = qHTS assay for measurement of the activity of small molecule inhibitors on Zika virus induced Caspase-3 activity in human iPSC derived neural progenitor cells (hNPCs) (AID 1224857; active = well fitted inhibition curve with a large enough effect; note: % of control where 0% means no effect; nearly all actives have a fitted effect of over 65% in size); settings: hNPCs ZIKV-induced caspase-3/7, Caspase-Glo luminescence, 6 h; series mostly up to 45.7 µM
Summary of the method: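 In medium with heparin 2 ug/ml and cyclopamine 2 uM, hNPCs (350 cells/well) received compound for one hour and then Zika virus at 2 FFU/cell; caspase activity was measured by Caspase-Glo 3/7 luminescence 6 h post-infection.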

[11] = qHTS assay for measurement of the activity of small molecule inhibitors on Zika virus induced Caspase-3 activity in human astrocytoma cells (AID 1224859; active = well fitted inhibition curve with a large enough effect;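 note: plate controls were ZIKV-infected untreated cells for no effect and uninfected cells for full effect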); settings: SNB-19 ZIKV-induced caspase-3/7, luminescence, 6 h; series mostly up to 45.7 µM
Summary of the method: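 A cell-based luminescent caspase-3/7 assay used SNB-19 cells infected with ZIKV (2 FFU/cell) for 6 h following 1 h compound pretreatment.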
Throughout, for efficacy: 0% is about no effect.

**Q.** With CCN(CC)CCNC(=O)c1c(C)[nH]c(/C=C2\C(=O)Nc3ccc(F)cc32)c1C as the compound, how does the efficacy [1] read?
**A.** -131%

**Q.** And the AC50 [2]?
**A.** 3.55 µM (active)

**Q.** What about the outcome [3] of the same compound?
**A.** inactive

**Q.** What about the AC50 [4] of the same compound?
**A.** 3.17 µM (active)

**Q.** What about the AC50 [5] of the same compound?
**A.** 1 µM (active)

**Q.** And the AC50 [6]?
**A.** 0.708 µM (active)

**Q.** And the outcome [7]?
**A.** inactive [Channel type: confirmation]

**Q.** What about the AC50 [8] of the same compound?
**A.** 3.16 µM (active)

**Q.** Which results are given for CN(C)CC/C=C1\c2ccccc2COc2ccccc21?
**A.** efficacy [1]: 117%; outcome [2]: inactive; outcome [3]: inactive; outcome [4]: inactive; AC50 [5]: 20 µM (active); AC50 [6]: 14.1 µM (active); AC50 [7]: 14.1 µM (active); AC50 [8]: 25.1 µM (active)

**Q.** For COC(=O)C1=C(C)NC(C)=C(C(=O)OCCN(C)Cc2ccccc2)C1c1cccc([N+](=O)[O-])c1 (stereo not drawn), which efficacy [1] is on record?
**A.** -75%

**Q.** And the outcome [2]?
**A.** inactive

**Q.** And the outcome [3]?
**A.** inactive

**Q.** And the outcome [4]?
**A.** inactive

**Q.** What about the AC50 [5] of the same compound?
**A.** 12.6 µM (active)

**Q.** What about the AC50 [6] of the same compound?
**A.** 10 µM (active)

**Q.** What about the AC50 [7] of the same compound?
**A.** 10 µM (active)

**Q.** What about the outcome [9] of the same compound?
**A.** inactive

**Q.** And the AC50 [8]?
**A.** 28.2 µM (active)

**Q.** Which efficacy [1] does the source give for CCC(=O)C(CC(C)N(C)C)(c1ccccc1)c1ccccc1 (stereo not drawn) here?
**A.** 118%

**Q.** And the outcome [2]?
**A.** inactive

**Q.** What about the outcome [3] of the same compound?
**A.** inactive

**Q.** What about the outcome [4] of the same compound?
**A.** inactive

**Q.** What about the AC50 [5] of the same compound?
**A.** 10 µM (active)

**Q.** And the AC50 [6]?
**A.** 7.94 µM (active)

**Q.** And the AC50 [7]?
**A.** 7.94 µM (active)

**Q.** And the AC50 [8]?
**A.** 15.8 µM (active)

**Q.** For CN(C)CCC[C@@]1(c2ccc(F)cc2)OCc2cc(C#N)ccc21, which efficacy [1] is on record?
**A.** 55%

**Q.** What about the outcome [2] of the same compound?
**A.** inactive

**Q.** What about the outcome [3] of the same compound?
**A.** inactive

**Q.** And the outcome [4]?
**A.** inactive

**Q.** What about the AC50 [5] of the same compound?
**A.** 39.8 µM (active)

**Q.** And the outcome [6]?
**A.** inactive

**Q.** And the AC50 [7]?
**A.** 39.8 µM (active)

**Q.** And the outcome [9]?
**A.** inactive

**Q.** And the outcome [8]?
**A.** inactive

**Q.** What does the source list for CN1CCC(=C2c3ccccc3C=Cc3ccccc32)CC1?
**A.** efficacy [1]: 67.2%; outcome [2]: inactive; outcome [3]: inactive; outcome [4]: inactive; AC50 [5]: 11.2 µM (active); AC50 [6]: 10 µM (active); AC50 [7]: 10 µM (active); outcome [9]: inactive; AC50 [8]: 14.1 µM (active)

**Q.** Which efficacy [1] does the source give for Cc1c(O)cccc1C(=O)N[C@@H](CSc1ccccc1)[C@H](O)CN1C[C@H]2CCCC[C@H]2C[C@H]1C(=O)NC(C)(C)C here?
**A.** 83.4%

**Q.** And the outcome [2]?
**A.** inactive

**Q.** And the outcome [3]?
**A.** inactive

**Q.** What about the outcome [4] of the same compound?
**A.** inactive

**Q.** And the AC50 [5]?
**A.** 39.8 µM (active)

**Q.** And the outcome [6]?
**A.** inactive

**Q.** What about the AC50 [7] of the same compound?
**A.** 39.8 µM (active)

**Q.** And the outcome [9]?
**A.** inactive

**Q.** And the outcome [8]?
**A.** inactive

**Q.** With COc1ccc([C@@H]2Sc3ccccc3N(CCN(C)C)C(=O)[C@@H]2OC(C)=O)cc1 as the compound, how does the efficacy [1] read?
**A.** 53.7%

**Q.** And the outcome [2]?
**A.** inactive

**Q.** What about the outcome [3] of the same compound?
**A.** inactive

**Q.** And the outcome [4]?
**A.** inactive

**Q.** What about the AC50 [5] of the same compound?
**A.** 28.2 µM (active)

**Q.** And the AC50 [6]?
**A.** 25.1 µM (active)

**Q.** And the AC50 [7]?
**A.** 25.1 µM (active)

**Q.** And the outcome [8]?
**A.** inactive

**Q.** Which efficacy [1] does the source give for CCN(CC)CCN1C(=O)CN=C(c2ccccc2F)c2cc(Cl)ccc21 here?
**A.** 47.1%

**Q.** And the outcome [2]?
**A.** inactive

**Q.** What about the outcome [3] of the same compound?
**A.** inactive

**Q.** And the outcome [4]?
**A.** inactive

**Q.** What about the AC50 [5] of the same compound?
**A.** 35.5 µM (active)

**Q.** And the outcome [6]?
**A.** inactive

**Q.** What about the AC50 [7] of the same compound?
**A.** 39.8 µM (active)

**Q.** And the outcome [9]?
**A.** inactive

**Q.** What about the outcome [8] of the same compound?
**A.** inactive

**Q.** What about the Potency [10] of the same compound?
**A.** inactive

**Q.** What about the outcome [11] of the same compound?
**A.** inactive

**Q.** What does the source list for CNCC[C@H](Oc1cccc2ccccc12)c1cccs1?
**A.** efficacy [1]: -133%; AC50 [2]: 11.2 µM (active); outcome [3]: inactive; outcome [4]: inactive; AC50 [5]: 6.31 µM (active); AC50 [6]: 3.55 µM (active); AC50 [7]: 3.55 µM (active); AC50 [8]: 10 µM (active)

**Q.** Which efficacy [1] does the source give for CCN(CC)CCOC(=O)C1(C2CCCCC2)CCCCC1 here?
**A.** 45%

**Q.** What about the outcome [2] of the same compound?
**A.** inactive

**Q.** And the outcome [3]?
**A.** inactive

**Q.** What about the outcome [4] of the same compound?
**A.** inactive

**Q.** What about the AC50 [5] of the same compound?
**A.** 12.6 µM (active)

**Q.** What about the AC50 [6] of the same compound?
**A.** 10 µM (active)

**Q.** And the AC50 [7]?
**A.** 10 µM (active)

**Q.** What about the outcome [9] of the same compound?
**A.** inactive

**Q.** And the AC50 [8]?
**A.** 15.8 µM (active)

**Q.** Which results are given for CC12CC3CC(C)(C1)CC(N)(C3)C2?
**A.** efficacy [1]: 58.3%; outcome [2]: inactive; outcome [3]: inactive; outcome [4]: inactive; AC50 [5]: 14.1 µM (active); AC50 [6]: 14.1 µM (active); AC50 [7]: 14.1 µM (active); outcome [9]: inactive; outcome [8]: inactive

**Q.** For CNCCCC1c2ccccc2C=Cc2ccccc21, which efficacy [1] is on record?
**A.** 60.1%

**Q.** And the AC50 [2]?
**A.** 11.2 µM (active)

**Q.** What about the outcome [3] of the same compound?
**A.** inactive

**Q.** And the AC50 [4]?
**A.** 8.92 µM (active)

**Q.** And the AC50 [5]?
**A.** 10 µM (active)

**Q.** And the AC50 [6]?
**A.** 8.91 µM (active)

**Q.** And the AC50 [7]?
**A.** 8.91 µM (active)

**Q.** And the AC50 [8]?
**A.** 8.91 µM (active)

**Q.** Which results are given for CN1C[C@H]2c3ccccc3Oc3ccc(Cl)cc3[C@@H]2C1?
**A.** efficacy [1]: 60.4%; outcome [2]: inactive; outcome [3]: inactive; outcome [4]: inactive; AC50 [5]: 22.4 µM (active); AC50 [6]: 14.1 µM (active); AC50 [7]: 14.1 µM (active); AC50 [8]: 17.8 µM (active)

**Q.** What does the source list for CN(C)CCC=C1c2ccccc2CCc2ccccc21?
**A.** efficacy [1]: 121%; AC50 [2]: 11.2 µM (active); outcome [3]: inactive; outcome [4]: inactive; AC50 [5]: 8.91 µM (active); AC50 [6]: 7.94 µM (active); AC50 [7]: 7.94 µM (active); outcome [9]: inactive; AC50 [8]: 11.2 µM (active)

**Q.** With CN1CCN(C(c2ccccc2)c2ccccc2)CC1 as the compound, how does the efficacy [1] read?
**A.** 84.8%

**Q.** What about the outcome [2] of the same compound?
**A.** inactive

**Q.** What about the outcome [3] of the same compound?
**A.** inactive

**Q.** And the outcome [4]?
**A.** inactive

**Q.** What about the AC50 [5] of the same compound?
**A.** 28.2 µM (active)

**Q.** And the AC50 [6]?
**A.** 22.4 µM (active)

**Q.** What about the AC50 [7] of the same compound?
**A.** 22.4 µM (active)

**Q.** What about the outcome [9] of the same compound?
**A.** inactive

**Q.** And the outcome [8]?
**A.** inactive

**Q.** With Fc1ccc([C@@H]2CCNC[C@H]2COc2ccc3c(c2)OCO3)cc1 as the compound, how does the efficacy [1] read?
**A.** 101%

**Q.** What about the AC50 [2] of the same compound?
**A.** 5.62 µM (active)

**Q.** What about the outcome [3] of the same compound?
**A.** inactive

**Q.** What about the AC50 [4] of the same compound?
**A.** 5.02 µM (active)

**Q.** And the AC50 [5]?
**A.** 5.01 µM (active)

**Q.** And the AC50 [6]?
**A.** 3.98 µM (active)

**Q.** What about the AC50 [7] of the same compound?
**A.** 3.98 µM (active)

**Q.** What about the AC50 [8] of the same compound?
**A.** 5.01 µM (active)

**Q.** Which efficacy [1] does the source give for COCCCC/C(=N\OCCN)c1ccc(C(F)(F)F)cc1 here?
**A.** 124%

**Q.** What about the outcome [2] of the same compound?
**A.** inactive

**Q.** And the outcome [3]?
**A.** inactive

**Q.** And the outcome [4]?
**A.** inactive

**Q.** And the AC50 [5]?
**A.** 15.8 µM (active)

**Q.** What about the AC50 [6] of the same compound?
**A.** 14.1 µM (active)

**Q.** And the AC50 [7]?
**A.** 14.1 µM (active)

**Q.** And the outcome [8]?
**A.** inactive

**Q.** For CN1CCN(CCCN2c3ccccc3Sc3ccc(C(F)(F)F)cc32)CC1, which efficacy [1] is on record?
**A.** -186%

**Q.** What about the AC50 [2] of the same compound?
**A.** 7.08 µM (active)

**Q.** And the outcome [3]?
**A.** inactive

**Q.** What about the outcome [4] of the same compound?
**A.** inactive

**Q.** And the AC50 [5]?
**A.** 3.55 µM (active)

**Q.** What about the AC50 [6] of the same compound?
**A.** 2.82 µM (active)

**Q.** What about the outcome [7] of the same compound?
**A.** inactive [Channel type: confirmation]

**Q.** What about the AC50 [8] of the same compound?
**A.** 3.98 µM (active)
